In PubChem BioAssay AID1649 (The Scripps Research Institute Molecular Screening Center, 2009):
This is one part of the list. Unmarked numbers belong to inactive results. Calls of active or inactive are those of the source. No stated cut-off is given here; in the data, active means activation above about 33%; inactive means the rest.

Experiment: NPY-Y2 potentiators or agonists, counter-screen for NPY-Y1 potentiator project, cell-based, fluorescence (AID 1649)
Conditions: HEK293-CNG cells, membrane-potential fluorescence (FLIPR), 1536-well; at 3.6 µM; hits give high values

| Structure (SMILES) | activation |
| --- | --- |
| COCCn1nnnc1C(c1ccccc1Cl)N1CCN(c2ccccc2OC)CC1 (stereo unspecified) | -5.69% |
| O=C(c1cccs1)N1CCN(C(=O)N2CCOCC2)CC1 | -5.13% |
| O=[N+]([O-])c1cc(Cl)cc(/C=N/NC(=S)Nc2cc(S(=O)(=O)N3CCOCC3)ccc2Cl)c1O | 64.8% (active) |
| O=C1/C(=C/c2coc3ccc(O)cc3c2=O)SC(=S)N1c1ccccc1 | 17.4% |
| O=C(Nc1ccccc1C(F)(F)F)c1cc(-c2ccc(O)cc2)on1 | -13.4% |
| CC1=C/C(=N\OS(=O)(=O)c2ccccc2)C=CC1=O | 35.6% (active) |
| COC(=O)c1sc(-c2ccc(C(C)(C)C)cc2)cc1NC(=O)/C=C/C(=O)O | 26.2% |
| Cc1ccccc1NCC(=O)N/N=C\c1ccc([N+](=O)[O-])s1 | 26.6% |
| CC(=O)c1ccc(NC(=O)C2CC(=O)Nc3nc4ccccc4n32)cc1 (stereo unspecified) | 22.9% |
| CSc1nc(-c2ccco2)nn1C(=O)c1ccccc1Cl | 18.9% |
| Cc1cccc(OCC(O)CN2CCN(CCN3C(=O)c4cccc5cccc(c45)C3=O)CC2)c1C (stereo unspecified) | 49.7% (active) |
| CN1C(=O)c2ccccc2C(C(=O)NCCCN2CCCC2)C1c1c[nH]c2ccccc12 (stereo unspecified) | -3.74% |
| COC(=O)c1ccc(NC(=O)CN(c2ccc(C)cc2)S(=O)(=O)c2c(C)n[nH]c2C)cc1 | 27.7% |
| N#Cc1ccc(C(=O)Nc2nc(-c3cccs3)c(C(=O)C(F)(F)F)s2)cc1 | -11.7% |
| O=C(Nc1ccc2c(c1)CCC2)c1cccc(S(=O)(=O)Nc2ccccc2Cl)c1 | -2.29% |
| CCn1c2ccccc2c2cc(NC(=O)Nc3ccc([N+](=O)[O-])cc3C)ccc21 | 20.9% |
